{"source": "PubChem BioAssay AID1851", "about": "(National Center for Advancing Translational Sciences (NCATS), 2009)", "note": "“And” between values parts separate entries of the source, which are not always exact repeats. Equal values may be shown once. Screen size: about 16,000 compounds; about 2,600 (16%) were called active. Not shown: some 20% with an inconclusive outcome. Not all results are given here. A number with no mark means an inactive call. The call rests on the fitted dose curve; in most records, active means well fitted curve in the direction sought with a large enough effect; inconclusive means small, poorly fitted or top-dose-only effect, or effect the other way; inactive means no such curve, though single readings can be large or run the other way. Peptide text beside a SMILES is read from it. * marks the point of attachment. Boc = CC(C)(C)OC(=O)*"}
{"target": "Cytochrome P450 2D6 (Homo sapiens) (UniProt P10635)", "sequence (P10635 whole entry, looked up)": "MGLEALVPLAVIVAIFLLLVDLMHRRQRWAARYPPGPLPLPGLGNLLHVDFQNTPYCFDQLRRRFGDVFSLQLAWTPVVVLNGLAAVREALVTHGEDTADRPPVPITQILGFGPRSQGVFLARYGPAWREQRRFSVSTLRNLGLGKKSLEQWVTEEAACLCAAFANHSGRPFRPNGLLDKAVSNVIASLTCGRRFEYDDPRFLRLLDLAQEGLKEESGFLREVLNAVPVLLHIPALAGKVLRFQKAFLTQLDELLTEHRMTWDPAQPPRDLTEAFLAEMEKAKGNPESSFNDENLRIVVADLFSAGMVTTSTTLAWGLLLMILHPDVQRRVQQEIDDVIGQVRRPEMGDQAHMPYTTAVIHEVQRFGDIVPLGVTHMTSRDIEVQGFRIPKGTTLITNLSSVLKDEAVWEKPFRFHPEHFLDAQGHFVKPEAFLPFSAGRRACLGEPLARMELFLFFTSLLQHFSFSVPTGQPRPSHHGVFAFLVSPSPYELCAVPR", "experiment": "Cytochrome panel assay with activity outcomes; on activity, negative = inhibition: on the % scale 0 is the no-effect control and ±100 the full control effect", "settings": "recombinant CYP, pro-luciferin dealkylation, luminescence, p450-cyp2d6; series mostly up to 57.1 µM"}
{"smiles": "O=C(CSc1nc2ccccc2s1)N1c2ccccc2Sc2ccccc21", "AC50": "inactive"}
{"smiles": "O=C(c1ccc(Cl)cc1)N1CCN(c2cc(=O)[nH]nc2-c2ccccc2)CC1", "AC50": "inactive"}
{"smiles": "CC[C@H](CN(C)C)C(=O)c1ccco1", "activity, negative = inhibition": "-4.86% [at 11.4 µM]"}
{"smiles": "COc1cccc(-c2cc(C(F)(F)F)nc(N3CCN(c4ccccc4)CC3)n2)c1", "AC50": "inactive"}
{"smiles": "O=C1c2ccccc2C(=O)N1CC(=O)N1c2ccccc2CCc2ccccc21", "AC50": "inactive"}
{"smiles": "CN(C)c1ncc2nc(-c3cc(F)cc(F)c3)c(=O)n(CCC#N)c2n1", "AC50": "inactive"}
{"smiles": "N#Cc1cccc(-c2nc(NCc3cccnc3)c3ccccc3n2)c1", "AC50": "inactive"}
{"smiles": "CCN1C(=O)[C@H]2[C@@H]3[C@H](O)[C@H](O)CC(=O)[C@H]3CC[C@H]2C1=O", "activity, negative = inhibition": "1.18% [at 11.4 µM] and 0.815% [at 11.4 µM]"}
{"smiles": "CCOC(=O)CN1C(=O)Nc2ccc(Br)cc2C1c1ccccc1", "note": "(stereo not given)", "AC50": "inactive"}
{"smiles": "CC(C)C(NC(=O)OC(C)(C)C)C(=O)N1CCCC1C(=O)NC(Cc1ccccc1)C(N)=O", "note": "(stereo not drawn) (Boc-Val-Pro-Phe-NH2; configuration not given here)", "AC50": "inactive"}
{"smiles": "CC(=O)Nc1cc(C(F)(F)F)ccc1Oc1cccc(Br)c1", "AC50": "10 µM (active)"}
{"smiles": "N#Cc1nc(COc2ccccc2Cl)oc1NCc1ccco1", "AC50": "2.82 µM (active)"}
{"smiles": "CN(C)CCNC(=O)c1cc(Br)ccc1Cl", "AC50": "inactive"}
{"smiles": "COCCCN=CC1=C(O)CC(C)(C)CC1=O", "AC50": "inactive"}
{"smiles": "Cc1ccc(Sc2c([N+](=O)[O-])ncn2C)cc1", "AC50": "inactive"}
{"smiles": "NC1=NC(=O)/C(=C/c2cccs2)S1", "AC50": "inactive"}
{"smiles": "CC(=O)OC[C@@H]1O[C@H](C/C=N\\O[C@@H](C)c2cn([C@H]3COC[C@H]3O)nn2)C=C[C@@H]1OC(C)=O", "activity, negative = inhibition": "10.3% [at 11.4 µM]"}
{"smiles": "CC(=O)OC[C@@H]1O[C@@H](O/N=C2/C[C@@H](O)[C@@H](O)[C@@H]3[C@@H]4C(=O)N(c5cccc(Oc6ccccc6)c5)C(=O)[C@H]4CC[C@H]23)[C@H](OC(C)=O)[C@H](OC(C)=O)[C@@H]1OC(C)=O", "activity, negative = inhibition": "0.346% [at 11.4 µM]"}
{"smiles": "O=C(O/N=C\\c1ccc(N2CCCCC2)c([N+](=O)[O-])c1)c1c(F)cccc1F", "AC50": "inactive"}
{"smiles": "CC1(C)CC(=O)c2cnc(N)nc2C1", "AC50": "inactive"}
{"smiles": "COc1ccccc1CNC(=O)C1CCN(S(=O)(=O)N2CC(C)CC(C)C2)CC1", "note": "(stereo not given)", "AC50": "inactive"}
{"smiles": "Cc1cc(CC(=O)O)n(C)c1C(=O)c1ccc(Cl)cc1", "AC50": "inactive"}
{"smiles": "Cc1nn(Cc2ccc(Cl)cc2Cl)c(C)c1NC(=O)c1sc2ccccc2c1Cl", "AC50": "inactive"}
{"smiles": "O=C(CSCc1ccccc1)Nc1ccc(S(=O)(=O)N2CCOCC2)cc1", "AC50": "6.31 µM (active)"}
{"smiles": "Oc1cc(O)c2c(c1)O[C@H](c1ccc(O)c(O)c1)[C@H](O)C2", "AC50": "inactive"}
{"smiles": "O=C(O)c1ccccc1-c1ccccc1C(=O)Nc1ccccc1", "AC50": "inactive"}
{"smiles": "S=c1[nH]nc(C2CCCCC2)n1/N=C/c1cccs1", "AC50": "2.24 µM (active)"}
{"smiles": "O=C(C/C=N/OCc1ccc(F)cc1Cl)c1cnc(-c2ccccc2)s1", "AC50": "inactive"}
{"smiles": "O=C(c1ccc2nc3ccc(Cl)cc3c(=O)n2c1)N1CCOCC1", "AC50": "inactive"}
{"smiles": "CC(=O)c1ccc(S(=O)(=O)NC(=O)NC2CCCCC2)cc1", "AC50": "inactive"}
{"smiles": "COc1ccccc1CN1CCCC2(CCN(C(=O)c3ccco3)CC2)C1", "AC50": "2.51 µM (active)"}
{"smiles": "C=C(C)C1Cc2nc(N)nc(C)c2C1", "note": "(stereo not given)", "AC50": "inactive"}
{"smiles": "COCC(=O)N1CCC2(CCCN(C(=O)Nc3ccccc3)C2)CC1", "AC50": "inactive"}
{"smiles": "COc1cccc(Nc2nc(-c3ccc(O)cc3)cs2)c1", "AC50": "8.91 µM (active)"}
{"smiles": "Cc1cccc(CNc2ccnc(-c3ccccc3Cl)n2)c1", "AC50": "15.8 µM (active)"}
{"smiles": "CCOC(=O)C1=C(C)N=C2c3ccccc3C(=O)C2C1c1ccc(Cl)cc1", "note": "(stereo not given)", "AC50": "15.8 µM (active)"}
{"smiles": "Cc1cnc(CNc2cc(-c3ccoc3)ncn2)cn1", "AC50": "inactive"}
{"smiles": "COc1ccc2c(CC(=O)NCC3CCC(C(=O)O)CC3)cc(=O)oc2c1", "note": "(stereo not given)", "AC50": "6.31 µM (active)"}
{"smiles": "CN1CCN(CCC=C2c3ccccc3Sc3ccc(S(=O)(=O)N(C)C)cc32)CC1", "AC50": "31.6 µM (active)"}
{"smiles": "COC(=O)N1CCC2(CCN(Cc3ccccc3OC)CC2)CC1", "AC50": "2 µM (active)"}
{"smiles": "COc1ccccc1CNc1ncncc1-c1ccccc1Cl", "AC50": "2 µM (active)"}
{"smiles": "COC(=O)[C@@]1(Cc2ccccc2)[C@H]2c3cc(C(=O)N4CCCC4)n(Cc4nc5ccccc5[nH]4)c3C[C@H]2CN1C(=O)c1ccccc1", "AC50": "7.94 µM (active)"}
{"smiles": "Cc1noc(NS(=O)(=O)c2ccc(N/C=C/C(=O)c3ccc4c(c3)OCO4)cc2)c1C", "AC50": "inactive"}
{"smiles": "NC/C=C\\C(=O)O", "AC50": "inactive"}
{"smiles": "CCc1ccc(NC(=O)C2CCN(S(=O)(=O)c3c(C)[nH]c(=O)[nH]c3=O)CC2)cc1", "AC50": "inactive"}
{"smiles": "O=C(Cc1ccccc1)NC(=S)Nc1cc(C(F)(F)F)ccc1Cl", "AC50": "inactive"}
{"smiles": "Fc1ccc(N2CCN(c3ccc4c(C(F)(F)F)cc(C(F)(F)F)nc4n3)CC2)cc1", "AC50": "inactive"}
{"smiles": "COc1ccc(NC(=O)N2CC3(CCN(C(=O)c4ccc(OC)cc4)CC3)C2)cc1", "AC50": "inactive"}
{"smiles": "COc1cc(C)ccc1OCCCOc1ccccc1Br", "AC50": "inactive"}
{"smiles": "COCCn1nc2cc(C(=O)NCC34CC5CC(CC(C5)C3)C4)ccc2c1OC", "AC50": "inactive"}
{"smiles": "COc1cc2c(cc1OC)CN(C(=S)Nc1ccccc1)CC2", "AC50": "inactive"}
{"smiles": "CCCN[C@@H](C)C(=O)Nc1ccccc1C", "AC50": "inactive"}
{"smiles": "COCCn1c(=O)c(-c2ccc(OC)cc2)nc2cnc(Nc3cccc(OC)c3)nc21", "AC50": "inactive"}
{"smiles": "CCN1CNC(=S)N(c2cc(C)ccc2C)C1", "AC50": "inactive"}
{"smiles": "CC(C)CO/N=C1/C[C@@H](O)[C@@H](O)[C@@H]2[C@@H]3C(=O)N(C[C@@H]4CCCO4)C(=O)[C@H]3CC[C@@H]12", "activity, negative = inhibition": "17.5% [at 11.4 µM]"}
{"smiles": "COC(=O)c1cc(/C=C/c2ccccc2)on1", "AC50": "inactive"}
{"smiles": "CCN1CCN(S(=O)(=O)c2ccc(Cl)c(C(=O)Nc3nnc(CC(C)C)s3)c2)CC1", "AC50": "inactive"}
{"smiles": "Cn1c(=O)c2c(ncn2CN2CCN(Cn3cnc4c3c(=O)n(C)c(=O)n4C)CC2)n(C)c1=O", "activity, negative = inhibition": "-3.86% [at 11.4 µM]"}
{"smiles": "O=C(c1ccccc1)c1cc(F)c(N2CCOCC2)cc1Cl", "AC50": "inactive"}
{"smiles": "Cc1cc2c(cc1C)-c1nnc(-c3ccc4ccccc4n3)n1C(C)(C)C2", "AC50": "inactive"}
{"smiles": "CCOc1cc(/C=C2\\N=C(C)OC2=O)cc(Br)c1OCC(=O)OC", "AC50": "inactive"}
{"smiles": "Cc1cc(NC(=O)c2c([N+](=O)[O-])c(C)nn2C)no1", "AC50": "inactive"}
{"smiles": "CC(=O)Nc1ccc(NC(=O)CSc2nnc(-c3ccccc3)n2Cc2ccc3c(c2)OCO3)cc1", "AC50": "12.6 µM (active)"}
{"smiles": "CC(=O)N1CCC2(CCCN(C(=O)Nc3cccc(F)c3)C2)CC1", "AC50": "inactive"}
{"smiles": "Cc1ccccc1-c1cncnc1NCc1cccs1", "AC50": "12.6 µM (active)"}
{"smiles": "CCC(=O)NC(NCC1CCCO1)C(Cl)(Cl)Cl", "note": "(stereo not given)", "AC50": "inactive"}
{"smiles": "O=C(c1cc(C(F)(F)F)cc(C(F)(F)F)c1)N1CCC[C@@]2(CCN(c3ccccc3)C2)C1", "AC50": "inactive"}
{"smiles": "CC1(C)OC(=O)C(=CNCC(O)c2ccccc2)C(=O)O1", "note": "(stereo not given)", "AC50": "inactive"}
{"smiles": "COc1ccc(F)cc1S(=O)(=O)NC(Cc1ccccc1)C(N)=O", "note": "(stereo not given)", "AC50": "inactive"}
{"smiles": "CCCCC#Cc1nc(N)c2ncn([C@@H]3O[C@@H](C(=O)NCC)[C@H](O)[C@@H]3O)c2n1", "AC50": "inactive"}
{"smiles": "CCn1c(=O)[nH]c2ccccc2c1=O", "AC50": "inactive"}
{"smiles": "CCC(Sc1nc(C)cc(=O)[nH]1)C(=O)Nc1nc2c(s1)CCCC2", "note": "(stereo not given)", "AC50": "inactive"}
{"smiles": "CCc1ccc(C(=O)COC(=O)c2cccc(N3C(=O)c4c(C)nc5ccccc5c4C3=O)c2)cc1", "AC50": "inactive"}
{"smiles": "COc1ccc(C(=O)NCc2ccc(-c3nc4ccccc4s3)cc2)cc1", "AC50": "inactive"}
{"smiles": "CCCc1cc(=O)oc2cc(OCc3nn[nH]n3)ccc12", "AC50": "inactive"}
{"smiles": "CC1=N/C(=C\\c2ccc([N+](=O)[O-])cc2)C(=O)N1c1ccc(Br)c(C)c1", "AC50": "inactive"}
{"smiles": "Cc1nc(NC(=O)c2ccccc2)sc1-c1csc(Nc2cccc(Cl)c2)n1", "AC50": "10 µM (active)"}
{"smiles": "NC(N)=NC[C@@H]1CCCCCCN1", "activity, negative = inhibition": "5.74% [at 11.4 µM]"}
{"smiles": "COc1ccc(S(=O)(=O)N(CCc2ccccc2)CC(=O)N2CCOCC2)cc1", "AC50": "inactive"}
{"smiles": "CCOC(=O)C1=C(CN2c3ccccc3CC2C)NC(=O)NC1c1ccccc1", "note": "(stereo not given)", "AC50": "inactive"}
{"smiles": "CS(=O)(=O)c1ccccc1-c1nc(-c2cc(C(F)(F)F)cc(C(F)(F)F)c2)no1", "AC50": "inactive"}
{"smiles": "Cc1nnc(SCC(=O)Nc2nccs2)[nH]c1=O", "AC50": "inactive"}
{"smiles": "C/C(CCN1CCc2nc(-c3ccccc3)c(-c3ccccc3)cc2C1)=N\\OC[C@@H](C)[C@H](OCc1ccccc1)C(C)C", "activity, negative = inhibition": "13.5% [at 11.4 µM]"}
{"smiles": "CCCCOC(=O)c1cc2c(cn1)[nH]c1ccccc12", "AC50": "inactive"}
{"smiles": "O=C(c1ccco1)N1CCC2(CCN(Cc3nccs3)CC2)CC1", "AC50": "1 µM (active)"}
{"smiles": "C#CCCCO/N=C1/C[C@@H](O)[C@@H](O)[C@@H]2[C@@H]3C(=O)N([C@@H](C)c4ccccc4)C(=O)[C@H]3CC[C@@H]12", "activity, negative = inhibition": "-9.9% [at 11.4 µM]"}
{"smiles": "COc1ccc(NCc2nnc(SCc3ccccc3)n2-c2ccc(OC)cc2)cc1", "AC50": "inactive"}
{"smiles": "CS[C@@H](CC(=O)O)C(=O)O", "activity, negative = inhibition": "-10.1% [at 11.4 µM]"}
{"smiles": "COC(=O)[C@@]1(Cc2ccc(F)cc2)[C@@H]2[C@@H](CC(=O)[C@H]2CC(=O)C(=O)N2CCCC2)CN1C(=O)c1ccccc1", "AC50": "inactive"}
{"smiles": "CCOC(=O)c1cnc(-c2ccccc2)nc1Oc1ccccc1", "AC50": "inactive"}
{"smiles": "Cc1ccccc1S(=O)(=O)c1c(C)cc(-c2ccccc2)[nH]c1=O", "AC50": "inactive"}
{"smiles": "COCC(=O)N(C)c1nnc(-c2ccc([N+](=O)[O-])cc2)s1", "AC50": "inactive"}
{"smiles": "CCOc1cc(C)ccc1OCc1nnc(SCC(=O)c2cccc([N+](=O)[O-])c2)n1CC", "AC50": "inactive"}
{"smiles": "O=C(c1cnccn1)N1CCC2(CC1)CN(C(c1ccccc1)c1ccccc1)C2", "AC50": "6.31 µM (active)"}
{"smiles": "CC1(C)C2([N+](=O)[O-])CN3CC1([N+](=O)[O-])CN(C2)C31CCCC1", "AC50": "inactive"}
